Here are results for 100 compounds from PubChem BioAssay AID2825 (Sanford-Burnham Center for Chemical Genomics, 2010).

In all, about 330,000 compounds went through this assay and about 1,300 (0.39%) were called active.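 The calls were made as follows: active = inhibition of 50% or more; inactive = inhibition below 50%.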 Many of the other results were omitted from the sample, so actives are more common in it than they were.

The experiment can be described thus: NALP3 inflammasome inhibitors in reconstituted yeast, primary screen, luminescence, uHTS (AID 2825).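 Also: plate controls were induced DMSO wells for no effect and uninduced yeast grown without galactose for full effect.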 As to conditions: Yeast reconstituted NLRP3/ASC/caspase-1, beta-gal luminescence, 24 h; at 10 µM; hits give high values.
The term inhibition denotes the drop in the measured response relative to a control, in per cent. Take `Cn1c(N)c(C(=O)COC(=O)c2cccc(S(=O)(=O)N3CCOCC3)c2)c(=O)n(C)c1=O`: the inhibition was 3.26% (inactive).

In the case of `O=C(NCc1ccc2c(c1)OCO2)c1sccc1Br`, the inhibition was 40.9% (inactive).

Take `CN=C1C=C/C(=N/N=c2\ccn(O)cc2C)C=C1C`: the inhibition was 57.6% (active).

Regarding `O=C(COc1coc(CN2CCN(c3ccccc3)CC2)cc1=O)Nc1ccccc1F`, the inhibition was 11.8% (inactive).

Consider `Cn1c(=NC(=O)c2ccco2)sc2cccc(F)c21`, for which the inhibition is 51% (active).

As for `O=C(Nc1ccccc1)c1cc2ccccc2[nH]1`, the inhibition was 58.5% (active).

With `Oc1ccc(Br)cc1/C=N/Nc1ccccn1`, the inhibition was 51.7% (active).

On to `CN1CCN(c2ccc(S(=O)(=O)N3CCOCC3)cc2NC(=O)CCc2ccccc2)CC1`, for which the inhibition is 12.1% (inactive).

Turning to `O=C(c1ccncc1)N1CCN(S(=O)(=O)c2cc(C(F)(F)F)cc(C(F)(F)F)c2)CC1`, the inhibition was 6.83% (inactive).

On to `Cc1c(C(=O)N2CCCc3ccccc32)oc2ccccc12`, for which the inhibition is 51.5% (active).

As to `O=C(Nc1ccc(S(=O)(=O)N2CCCCC2)cc1)C1CCN(C(=O)c2ccc(F)cc2)CC1`, the inhibition was 8.87% (inactive).

As for `COc1cccc(C(=O)Oc2cc(C)[nH]c(=O)c2[N+](=O)[O-])c1`, the inhibition is 16% (inactive).

For the compound `CN1CCN(C(=O)/C(=C\c2cccs2)NC(=O)c2cccs2)CC1`, the inhibition is 7.81% (inactive).

Regarding `Cc1cc(Cl)nc(NC(=O)Nc2cccc(Cl)c2)n1`, the inhibition is 25.9% (inactive).

In the case of `COc1ccc(S(=O)(=O)N2CCOC23CCN(S(=O)(=O)c2ccc([N+](=O)[O-])cc2)CC3)cc1`, the inhibition was 23.5% (inactive).

Consider `O=C1CSC(=S)N1c1ccc(O)cc1`, for which the inhibition is 81.7% (active).

For `N#Cc1nc(Cc2ccccc2)oc1NCCc1ccccc1`, the inhibition is 53.8% (active).

Take `COc1ccc(NC(=O)C2CCC(CNC(=O)[C@@H]3Cc4ccccc4CN3)CC2)cc1` (stereo not given in full): the inhibition is -1.77% (inactive).

For the compound `Cc1cc(C(=O)COc2ccc(Br)cc2F)c(C)n1C1CC1`, the inhibition is 58.4% (active).

Regarding `COc1ccc(C2Nc3ccccc3C(=O)N2c2ccc(Cl)cc2)cc1Cn1cc([N+](=O)[O-])cn1` (stereo not given), the inhibition is 1.4% (inactive).

In the case of `Cc1csc(NC(=S)Nc2cccc(Cl)c2)n1`, the inhibition is 53.8% (active).

On to `N#Cc1nc(COc2ccc(-c3ccccc3)cc2)oc1NCc1cccnc1`, for which the inhibition was 2.98% (inactive).

For `COc1cc(NC(=O)c2cc([N+](=O)[O-])ccc2Br)ccc1NC(=O)c1ccco1`, the inhibition was 20.7% (inactive).

As for `O=C1CC2(CCCC2)C(=O)N1CN1CCN(S(=O)(=O)c2ccc(F)cc2F)CC1`, the inhibition is 20.4% (inactive).

Regarding `COc1ccc(Oc2coc3cc(OC(=O)c4cncc(Br)c4)ccc3c2=O)cc1`, the inhibition is 2.36% (inactive).

As for `COc1ccc(CC(=O)Nc2sc(Cc3ccccc3)c(C)c2C(N)=O)cc1`, the inhibition is 25.1% (inactive).

As to `Cc1ccc(OCc2nc(C#N)c(N3CCCC3)o2)cc1`, the inhibition is 63% (active).

Turning to `Cc1cc(O)c(C(=O)/C=C/c2c(F)c(F)c(F)c(F)c2F)c(=O)o1`, the inhibition is 12.5% (inactive).

In the case of `O=C(CC(Cc1ccccc1)C(=O)O)NCCc1ccc2c(c1)OCO2` (stereo not given), the inhibition is 20.5% (inactive).

Turning to `O=C(/C=C/c1ccco1)Nc1ccc(Oc2ccccc2)cc1`, the inhibition was 22.4% (inactive).

For the compound `COCCCNC(=O)/C=C/c1ccc(OCc2c(F)cccc2Cl)cc1`, the inhibition was 50.9% (active).

Turning to `NC(=O)N1CCCC1C(=O)Nc1ccc(Cl)c(Cl)c1` (stereo not given), the inhibition was -1.49% (inactive).

As for `CCn1nc(C)c(NC(=O)/C=C/c2ccc(OC)c(COc3ccc(Br)cc3)c2)c1C`, the inhibition was 7.05% (inactive).

As to `CCCCCCCCCCCC(=O)O`, the inhibition was 12.3% (inactive).

Turning to `Oc1c(Cl)cc(Cl)c(Cl)c1Cc1c(O)c(Cl)cc(Cl)c1Cl`, the inhibition is 95.9% (active).

For the compound `Cc1ccc(CSc2nsc(C)c2C#N)cc1`, the inhibition is 63.5% (active).

Turning to `C=CCC1(CC=C)CCCN1C(=O)CC1C(=O)NCCN1Cc1ccccc1OC` (stereo not given), the inhibition was 4.65% (inactive).

Regarding `CC(C)c1ccc(N2CC(C(=O)Nc3nccs3)CC2=O)cc1` (stereo not given), the inhibition is 9.7% (inactive).

For `O=C(CCC(=O)OCc1ccc(Cl)cc1)Nc1ccccc1`, the inhibition was 21% (inactive).

For `CCCCC(=O)Nc1ccccc1N1CCN(c2ccc(F)cc2)CC1`, the inhibition is 17.7% (inactive).

Take `Cc1cc(C)c(C#N)c(SCc2ccc3c(c2)OCO3)n1`: the inhibition is 7.1% (inactive).

With `CCCc1nc2c(c(=O)c3ccccc3n2C)c(=O)n1C1CCCCCC1`, the inhibition was 64.7% (active).

For `S=C(Nc1cccc(Cl)c1)Nc1ccc2c(c1)OCCO2`, the inhibition was 15% (inactive).

In the case of `Nc1c(-c2cccc(Cl)c2)cnn1-c1cccc([N+](=O)[O-])c1`, the inhibition was 50.4% (active).

On to `Cc1[nH]c(=O)c(C(=O)/C=C/c2ccccc2)c2c1CCCC2`, for which the inhibition was 28.3% (inactive).

`O=C(O)C1CCCN1C1=NS(=O)(=O)c2ccccc21` (stereo not given): the inhibition is -1.91% (inactive).

For `COc1cc(NC(=O)C2=CC(c3ccco3)=NS(=O)(=O)N2C)cc(OC)c1OC`, the inhibition is 2.53% (inactive).

On to `Cc1ccc(-c2cn(S(=O)(=O)c3cccc([N+](=O)[O-])c3)nc2N)cc1`, for which the inhibition is -10.8% (inactive).

With `CC(=O)c1c(C)[nH]c(C(=O)COc2ccc3c(C)cc(=O)oc3c2)c1C`, the inhibition was 17.5% (inactive).

With `CC1CCN(C(=S)NC(=O)c2ccccc2Br)CC1`, the inhibition was 15.7% (inactive).

With `O=C(CCNC(=O)c1ccccc1)NN=Cc1ccc(Br)o1`, the inhibition was 20.8% (inactive).

On to `CC(OC(=O)c1cc2ccccc2[nH]1)C(=O)N(C)c1ccccc1` (stereo not given), for which the inhibition was -0.144% (inactive).

For `N#Cc1nc(COc2ccc(Cl)cc2)oc1N1CCCC1`, the inhibition was 55.6% (active).

Turning to `Cc1ccc(C(c2sc3nc(C)nn3c2O)N2CCN(c3ccccc3)CC2)cc1` (stereo not given), the inhibition is -2.77% (inactive).

For `CC(C)C(=O)Nc1ccc2c(c1)oc1ccccc12`, the inhibition is 56.7% (active).

Turning to `CC(C)n1c(CN2CCN(Cc3ccccc3)CC2)nc2ccccc21`, the inhibition was 18.2% (inactive).

Take `COCCNC(=S)N1CCN(C)CC1`: the inhibition is 5.02% (inactive).

Take `CCC(C)Sc1nc2c(cnn2-c2ccc(F)cc2)c(=O)[nH]1` (stereo not given): the inhibition is -8.33% (inactive).

For `O=C1CSC(=S)N1c1ccc(Cl)c(Cl)c1`, the inhibition is 41.8% (inactive).

`COc1cc(N2C(=O)c3ccccc3C2=O)c(Cl)cc1C(=O)OCC(=O)N1CCOCC1`: the inhibition is -0.245% (inactive).

As for `Cc1cccc(C(=O)OC(C)C(=O)NC2CCCc3ccccc32)c1O` (stereo not given), the inhibition is 11.6% (inactive).

Take `Cc1cc(NC(=O)c2ccc(F)cc2)ccc1NC(=O)c1ccco1`: the inhibition is 12.3% (inactive).

For `CCOC(=O)C1CCN(C(=O)CC2C(=O)N(Cc3ccccc3)C(C)c3nc4ccccc4n32)CC1` (stereo not given), the inhibition is -3.2% (inactive).

Turning to `CC1CCN(Cc2nc3c(c(=O)n(C)c(=O)n3C)n2CCc2ccccc2)CC1`, the inhibition is 21.2% (inactive).

For the compound `O=c1[nH]c(CCl)nc2cc(-c3ccc(Cl)cc3)sc12`, the inhibition was 2.25% (inactive).

Consider `O=C(COC(=O)c1ccccc1SCC(=O)N1CCCC1)Nc1ccccc1OC(F)F`, for which the inhibition is 19.4% (inactive).

For the compound `CCOc1ccc(C2/C(=C(/O)c3ccc4c(c3)CC(C)O4)C(=O)C(=O)N2CCCn2ccnc2)cc1` (stereo not given), the inhibition was 15.6% (inactive).

As for `O=C(NC1CCC(O)CC1)c1ccccc1OCc1ccc(F)cc1` (stereo not given), the inhibition is 1.97% (inactive).

As to `CCN(CC)c1ccc(/C=N/Nc2nc(C)cc(C)n2)c(O)c1`, the inhibition was 58.1% (active).

Turning to `COCCNC(=O)c1ccc2nc(Cc3ccc(OC)c(OC)c3)oc2c1`, the inhibition was 20.9% (inactive).

For `COc1ccc(-c2oc(/N=C/N3CCCC3)c(C#N)c2-c2ccc(OC)cc2)cc1`, the inhibition was 15.6% (inactive).

In the case of `COc1cc(CNCc2ccc3c(c2)OCO3)c([N+](=O)[O-])cc1OC`, the inhibition is 20.4% (inactive).

On to `FC(F)(F)c1cccc(NC(=S)Nc2cccc(Cl)c2)c1`, for which the inhibition was 2.63% (inactive).

As for `C#CCN1CC(C)/C(=N/O)CC1C` (stereo not given), the inhibition is 8.21% (inactive).

Regarding `N#C/C=C(/c1ccc(F)cc1)N1CCOCC1`, the inhibition was 6.72% (inactive).

In the case of `Cc1nc2nc(CSc3nc4ccccc4s3)cc(=O)n2[nH]1`, the inhibition is 1.14% (inactive).

`CCc1noc(C)c1C(=O)Nc1nc2ccc(OC)cc2s1`: the inhibition was 70.8% (active).

As to `O=C(CSc1ncnc2c1oc1ccccc12)NC1CCCC1`, the inhibition is 52% (active).

Turning to `Cc1ccc(-c2nn(C(C)(C)C)c3ncnc(N)c23)cc1`, the inhibition was 90.7% (active).

Regarding `Cc1sc2ncnc(Sc3nc4ccccc4s3)c2c1C`, the inhibition was 6.48% (inactive).

With `Cc1ccnc(-n2sc3ccccc3c2=O)n1`, the inhibition is 6.74% (inactive).

Regarding `O=C(CSc1nnc(-c2ccccc2O)o1)NC1CCCCC1`, the inhibition was 35.2% (inactive).

`O=C(CC(O)(C(F)(F)F)C(F)(F)F)Nc1ccc(Cl)c(Cl)c1`: the inhibition was 78.6% (active).

For `O=C(NNC(=O)c1ccco1)Nc1ccccc1`, the inhibition is 8.53% (inactive).

Turning to `Cc1nc2ccccc2nc1N/N=C/c1ccc(O)cc1O`, the inhibition was 2.73% (inactive).

As to `COc1ccc(C(=O)c2c(C)c(CCC#N)n3ccccc23)c(OC)c1`, the inhibition is 3.12% (inactive).

As to `CC(C)(c1ccccc1)c1ccc(OCCN2CCCC2)cc1`, the inhibition is 31.2% (inactive).

Take `CC(C)C[C@H](NC(=O)NCCc1ccc(Cl)cc1)C(=O)O`: the inhibition is 2.68% (inactive).

For the compound `COC(=O)c1cc(S(=O)(=O)NC2CCN(Cc3ccccc3)CC2)cn1C`, the inhibition was 11.4% (inactive).

Regarding `Cc1cc(C(=O)Nc2nnc(C3CC3)s2)c(C)s1`, the inhibition is 47.8% (inactive).

As for `Cn1nccc1/C=N\NC(=O)c1ccc(Cl)cc1`, the inhibition was 19.2% (inactive).

Regarding `Cc1ccc(NS(=O)(=O)c2cccs2)cc1S(=O)(=O)N1CCCCCC1`, the inhibition was 8.88% (inactive).

Consider `COc1cc(N2C(=O)CC3(CCCC3)CC2=O)cc(OC)c1OC`, for which the inhibition is 3.58% (inactive).

On to `Oc1ccc(/C=N/Nc2ccc(C(F)(F)F)cn2)cc1O`, for which the inhibition is 11.3% (inactive).

For the compound `COc1cc(OC)cc(-c2cc3nc(C4CCN(C(=O)OC(C)(C)C)CC4)cc(=O)n3[nH]2)c1`, the inhibition was 18.1% (inactive).

`Cc1noc(C)c1CSCC(=O)Nc1nc2ccc(Oc3ccccc3)cc2s1`: the inhibition is 9.07% (inactive).

`O=C(CN1C(=O)/C(=C\c2ccc(C(F)(F)F)cc2)Sc2ccccc21)NCc1ccco1`: the inhibition is -3.88% (inactive).

Turning to `COC(=O)CCNC(=O)c1ccc2[nH]c(C)c(C)c2c1`, the inhibition is -4.49% (inactive).

Consider `O=C(NC(=S)Nc1ncccn1)c1ccccc1Br`, for which the inhibition is 6.12% (inactive).

For `CS(=O)(=O)N(Cc1nc2sc3c(c2c(=O)[nH]1)CCCC3)C1CCCCC1`, the inhibition was 19.1% (inactive).
